Reference: PubChem BioAssay (NCI)
“And” between values parts separate entries of the source, which are not always exact repeats. Equal values may be shown once. The panel holds about 79,000 compounds, 15% with a hit somewhere; the sample as a whole holds those more often. Values without a mark were called inactive. The source made the active and inactive calls. Cut-off read from the data, not from the text of the source: active = growth inhibition above about 70%; inactive = the rest.

Tests used:
[1] = NCI Yeast Anticancer Drug Screen. Data for the rad50 strain (AID 155);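 note: 0% = growth of vehicle-only cultures of the same strain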; settings: S. cerevisiae rad50 strain growth inhibition; at 50.0 µM; hits give high values
In short: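 Yeast carrying a defined DNA repair defect were exposed to test compounds, and growth was compared with vehicle-treated controls to give percent inhibition.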

[2] = NCI Yeast Anticancer Drug Screen. Data for the mec2-1 strain (AID 157); settings: S. cerevisiae mec2-1 strain, at 50.0 µM, hits give high values
In short: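 Mutant yeast (mec2-1) grown with compound; growth inhibition relative to vehicle control reported.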

[3] = NCI Yeast Anticancer Drug Screen. Data for the sgs1 mgt1 strain (AID 161);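 note: 0% = growth of cultures given vehicle only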; settings: S. cerevisiae sgs1 mgt1 strain, at 50.0 µM, hits give high values
In short: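 This yeast growth screen uses a strain with defined DNA-repair lesions; compound-treated growth is compared with vehicle-treated growth.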

[4] = NCI Yeast Anticancer Drug Screen. Data for the cln2 rad14 strain (AID 165);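 note: 0% = growth equal to vehicle treated cultures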; settings: S. cerevisiae cln2 rad14 strain, at 50.0 µM, hits give high values
In short: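 Readout is yeast growth inhibition versus vehicle-treated controls, using a strain with cln2 and rad14 alterations exposed to compound.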

[5] = NCI Yeast Anticancer Drug Screen. Data for the bub3 strain (AID 167); settings: S. cerevisiae bub3 mutant strain, at 50.0 µM, hits give high values
In short: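 Compounds were applied to a genetically altered yeast strain carrying a cell-cycle control defect. Growth inhibition was scored against vehicle-treated controls.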

[6] = NCI Yeast Anticancer Drug Screen. Data for the mlh1 rad18 strain (AID 175); settings: S. cerevisiae mlh1 rad18 strain growth inhibition; at 50.0 µM; hits give high values
In short: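 Genetically defined yeast (DNA repair-deficient) exposed to compounds; growth inhibition determined relative to vehicle.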

Row | Compound | growth inhibition [1] | growth inhibition [2] | growth inhibition [3] | growth inhibition [4] | growth inhibition [5] | growth inhibition [6]
1 | O=C1C2CCN(CC2)C1Cn1cnc2c(Cl)ncnc21 (stereo not drawn) | -3.9% | 4.1% | -4.35% | -0.55% | -2.55% | -0.75%
2 | C/C=C/CC1(C(C)C)C(=O)NC(=O)NC1=O | 8.6% and 18.7% | 11.2% and 8% | -4.2% and 10.8% | 3.8% and 10.6% | -1.25% and 1.2% | -1.65% and 8.4%
3 | Cn1c(=O)c2ncnnc2n(C)c1=O | 31.6% | 22.9% | 27.9% | 0.5% | 36.8% | 45.1%
4 | COc1ccc2c(c1O)C13CCN(C)C(C2)C1CCC(O)C3 (stereo not drawn) | -16.4% | 2.95% | -11.8% | -11.8% | -1.7% | -20%
5 | CCN(CC)C1=C(N(CC)CC)C(N(CC)CC)=C(N(CC)CC)C1=O.[C-]#[O+].[C-]#[O+].[C-]#[O+].[Fe] | -45.6% | -13.2% | -22.1% | -2.65% | -16.6% | -33.8%
6 | Cc1nc(N)sc1S(=O)(=O)F | -41.9% | -29.7% | -21.6% | -14.1% | -29.4% | -5.15%
7 | NS(=O)(=O)c1ccc([As]=O)cc1 (stereo not drawn) | -17.4% | -8.25% | -3.95% | -6.9% | -48.1% | -37.8%
8 | Cc1[nH]cc2c1C(c1ccccc1F)=NCC(=O)N2 | 19.7% | -3.5% | 17.4% | -13.7% | 8.4% | 0.1%
9 | Oc1ccc(Nc2c3ccc(Cl)cc3nc3ccc(-c4ccccc4)cc23)cc1CN(CCCl)CCCl | 98.4% (active) | 98.7% (active) | 98.8% (active) | 98.3% (active) | 93.5% (active) | 97.5% (active)
10 | Cc1cc(-n2c(C)nc3ccccc3c2=O)on1 | -35.1% | -15.7% | -4.15% | -47.5% | 8.9% | 3.75%
11 | C1CCC(NC2CCCC2)C1 | 13.4% | -0.5% | 10.1% | 11.7% | -8.4% | 5.45%
12 | CCOP(=O)(CC(=O)c1ccccc1)OCC | 10.1% | 1.25% | -18.1% | 0.6% | -1.45% | 20.8%
13 | C1CN(P(N2CCOCC2)N2CCOCC2)CCO1 | -17.6% | -70.3% | -9.25% | 18.1% | -10.4% | -28.4%
